Reference: the supplement of paper PMC9262897, “Low-cost anti-mycobacterial drug discovery using engineered E. coli” (Nature Communications, 2022)
Counter-ions that a name gives are not always drawn. ± gives the standard deviation of the averaged measurements.

How the values were obtained:
Experiment in all cases: growth (OD600 after 10 h); higher = more growth (less inhibition)
[1] = system: E. coli TESEC Alr+ wild-type control; conditions: compound 0.1 mM; raw OD600 reference: median of DMSO wells 0.241, cell-free background 0.041
Experimental: (§1)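 TESEC Mtb Alr E. coli, or the Alr+ wild-type control, in 384-well plates with Prestwick library compounds at 0.1 mM and 1% DMSO, across arabinose induction levels of 1E3 to 1E7 nM. Growth is read as OD600 after 10 h at 37 °C in triplicate biological replicates.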

[2] = system: E. coli TESEC Mtb Alr; conditions: compound 0.1 mM
Experimental: as §1

[3] = system: E. coli TESEC Mtb Asd; conditions: compound 0.1 mM
Experimental: (§2)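 TESEC E. coli strains in which the native enzyme is deleted and replaced by arabinose-inducible Mtb Asd, DapB, CysH or TrpD, each grown in its selective medium. Strains were screened against the Prestwick library at 0.1 mM and 1% DMSO in 384-well format at low and high arabinose induction. Growth is read as OD600 after 10 h in triplicate.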

[4] = system: E. coli TESEC Mtb DapB; conditions: compound 0.1 mM
Experimental: as §2

[5] = system: E. coli TESEC Alr+ wild-type control; conditions: compound 0.1 mM; raw OD600 reference: median of DMSO wells 0.49, cell-free background 0.052
Experimental: (§3)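 TESEC Mtb Alr E. coli (ΔaraC ΔtolC ΔentC Δalr ΔdadX, arabinose-inducible Mtb Alr) or the Alr+ wild-type control strain, grown in defined M9-fructose medium without D-alanine in 96-well plates with Prestwick library compounds at 0.1 mM and 1% DMSO. Low Alr induction is 0.1 µM arabinose and high induction is 10 mM arabinose.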

[6] = system: E. coli TESEC Mtb Alr; conditions: compound 0.1 mM; remark: listed apart in the source
Experimental: as §3

[7] = arabinose 1000 nM, raw OD600 reference: median of DMSO wells 0.294, cell-free background 0.041
[8] = arabinose 10000 nM, raw OD600 reference: median of DMSO wells 0.264, cell-free background 0.041
[9] = arabinose 100000 nM, raw OD600 reference: median of DMSO wells 0.201, cell-free background 0.041
[10] = arabinose 1000000 nM, raw OD600 reference: median of DMSO wells 0.193, cell-free background 0.041
[11] = arabinose 10000000 nM, raw OD600 reference: median of DMSO wells 0.146, cell-free background 0.041
[12] = arabinose induction (level): High, raw OD600 reference: median of DMSO wells 0.331, cell-free background 0.041
[13] = arabinose induction (level): Low, raw OD600 reference: median of DMSO wells 0.417, cell-free background 0.041
[14] = arabinose induction (level): High, raw OD600 reference: median of DMSO wells […], cell-free background 0.041
[15] = arabinose induction (level): Low, raw OD600 reference: median of DMSO wells 0.227, cell-free background 0.041
[16] = arabinose 100 nM, raw OD600 reference: median of DMSO wells 0.413, cell-free background 0.052
[17] = arabinose 10000000 nM, raw OD600 reference: median of DMSO wells […], cell-free background 0.052

| SMILES | growth [1] | growth [2, 7] | growth [2, 8] | growth [2, 9] | growth [2, 10] | growth [2, 11] | growth [3, 12] | growth [3, 13] | growth [4, 14] | growth [4, 15] | growth [5] | growth [6, 16] | growth [6, 17] |
| --- | --- | --- | --- | --- | --- | --- | --- | --- | --- | --- | --- | --- | --- |
| O=C(O)Cc1cc(I)c(Oc2ccc(O)c(I)c2)c(I)c1 [Tiratricol, 3,3',5-triiodothyroacetic acid] | 0.0409 ± 0.00083 | 0.0428 ± 0.0019 | 0.04123 ± 0.00021 | 0.0442 ± 0.0023 | 0.0408 ± 0.00017 | 0.0558 ± 0.002 | 0.057 ± 0.0056 | 0.06 ± 0.0072 | 0.0676 ± 0.0044 | 0.108 ± 0.09 | 0.0593 ± 0.0022 | 0.167 ± 0.087 | 0.05437 ± 0.00015 |
| NCCc1cc[nH]n1 [Betazole hydrochloride] | 0.25 ± 0.0071 | 0.254 ± 0.06 | 0.259 ± 0.014 | 0.2 ± 0.03 | 0.1943 ± 0.00064 | 0.14 ± 0.0021 | 0.279 ± 0.0079 | 0.379 ± 0.081 | 0.215 ± 0.021 | 0.254 ± 0.052 | 0.494 ± 0.066 | 0.408 ± 0.013 | 0.305 ± 0.067 |
| OCCOCCN1CCN(C2=Nc3ccccc3Sc3ccccc32)CC1 [Quetiapine hemifumarate] | 0.158 ± 0.01 | 0.25 ± 0.0048 | 0.255 ± 0.0044 | 0.203 ± 0.026 | 0.121 ± 0.0057 | 0.151 ± 0.0081 | 0.162 ± 0.024 | 0.361 ± 0.016 | 0.174 ± 0.013 | 0.187 ± 0.021 | 0.486 ± 0.019 | 0.396 ± 0.0062 | 0.289 ± 0.0089 |
| CCOC(=O)Nc1ccc2c(c1)N(C(=O)CCN1CCOCC1)c1ccccc1S2 [Moricizine hydrochloride] | 0.157 ± 0.0017 | 0.202 ± 0.0069 | 0.222 ± 0.0081 | 0.196 ± 0.012 | 0.1097 ± 0.00081 | 0.14 ± 0.0063 | 0.175 ± 0.018 | 0.228 ± 0.083 | 0.168 ± 0.0088 | 0.199 ± 0.022 | 0.354 ± 0.0077 | 0.3937 ± 0.0035 | 0.258 ± 0.022 |
| CC[C@@H](CO)NCCN[C@@H](CC)CO [Ethambutol dihydrochloride] | 0.25 ± 0.0032 | 0.291 ± 0.023 | 0.255 ± 0.0099 | 0.216 ± 0.021 | 0.18 ± 0.0035 | 0.147 ± 0.0024 | 0.353 ± 0.067 | 0.39 ± 0.091 | 0.19 ± 0.0055 | 0.2 ± 0.022 | 0.476 ± 0.06 | 0.411 ± 0.0072 | 0.366 ± 0.015 |
| CC1CCc2cc(F)cc3c(=O)c(C(=O)O)cn1c23 (configuration not stated) [Flumequine] | 0.0491 ± 0.00083 | 0.04537 ± 0.00031 | 0.0396 ± 0.00065 | 0.0452 ± 0.0012 | 0.0416 ± 0.0004 | 0.04987 ± 0.00029 | 0.059 ± 0.0029 | 0.0732 ± 0.0099 | 0.0826 ± 0.0024 | 0.0692 ± 0.0075 | 0.0527 ± 0.00046 | 0.0543 ± 0.0034 | 0.05097 ± 0.00047 |
| COc1ccccc1N1CCN(CC(O)COc2cccc3ccccc23)CC1 (configuration not stated) [Naftopidil dihydrochloride] | 0.0455 ± 0.00068 | 0.0439 ± 0.0023 | 0.0416 ± 0.00044 | 0.0537 ± 0.0089 | 0.0425 ± 0.001 | 0.0492 ± 0.0015 | 0.0476 ± 0.00036 | 0.0516 ± 0.0046 | 0.0582 ± 0.0019 | 0.0626 ± 0.0085 | 0.0532 ± 0.0005 | 0.4077 ± 0.0026 | 0.0524 ± 0.0021 |
| Cc1ccc(-c2ncc(Cl)cc2-c2ccc(S(C)(=O)=O)cc2)cn1 [Etoricoxib] | 0.17 ± 0.0023 | 0.241 ± 0.006 | 0.213 ± 0.0045 | 0.184 ± 0.014 | 0.15 ± 0.0079 | 0.161 ± 0.0033 | 0.266 ± 0.076 | 0.241 ± 0.0033 | 0.204 ± 0.031 | 0.261 ± 0.029 | 0.388 ± 0.0074 | 0.414 ± 0.0091 | 0.281 ± 0.018 |
| COc1ccc(C(=O)CC(=O)c2ccc(C(C)(C)C)cc2)cc1 [Avobenzone] | 0.116 ± 0.017 | 0.188 ± 0.026 | 0.197 ± 0.016 | 0.176 ± 0.02 | 0.107 ± 0.033 | 0.109 ± 0.0074 | 0.277 ± 0.068 | 0.27 ± 0.0061 | 0.202 ± 0.072 | 0.239 ± 0.055 | 0.533 ± 0.076 | 0.247 ± 0.058 | 0.267 ± 0.0055 |
| Cc1nnc(SCC2=C(C(=O)O)N3C(=O)[C@@H](NC(=O)Cn4cnnn4)[C@H]3SC2)s1 [Cefazolin sodium salt] | 0.286 ± 0.013 | 0.3162 ± 0.0031 | 0.24 ± 0.0064 | 0.229 ± 0.0084 | 0.183 ± 0.0062 | 0.145 ± 0.0033 | 0.313 ± 0.07 | 0.428 ± 0.0098 | 0.192 ± 0.0067 | 0.237 ± 0.019 | 0.562 ± 0.098 | 0.328 ± 0.015 | 0.363 ± 0.0051 |
| COc1ccc(CC(C)NCC(O)c2ccc(O)c(NC=O)c2)cc1 (configuration not stated) [Formoterol fumarate] | 0.235 ± 0.0095 | 0.298 ± 0.0087 | 0.293 ± 0.011 | 0.219 ± 0.024 | 0.18 ± 0.011 | 0.16 ± 0.0057 | 0.251 ± 0.018 | 0.395 ± 0.057 | 0.212 ± 0.019 | 0.238 ± 0.025 | 0.501 ± 0.04 | 0.41363 ± 5.8e-05 | 0.306 ± 0.019 |
| CC(=O)O[C@@]12CO[C@@H]1C[C@H](O)[C@@]1(C)C(=O)[C@H](O)C3=C(C)[C@@H](OC(=O)[C@H](O)[C@@H](NC(=O)OC(C)(C)C)c4ccccc4)C[C@@](O)([C@@H](OC(=O)c4ccccc4)[C@H]21)C3(C)C [Docetaxel] | 0.266 ± 0.005 | 0.34 ± 0.0038 | 0.299 ± 0.014 | 0.311 ± 0.094 | 0.134 ± 0.011 | 0.206 ± 0.02 | 0.248 ± 0.011 | 0.373 ± 0.071 | 0.204 ± 0.016 | 0.229 ± 0.047 | 0.614 ± 0.12 | 0.4282 ± 0.0041 | 0.297 ± 0.0093 |
| CC=CC1=C(C(=O)O)N2C(=O)[C@@H](NC(=O)[C@H](N)c3ccc(O)cc3)[C@H]2SC1 [Cefprozil] | 0.223 ± 0.0095 | 0.303 ± 0.0056 | 0.269 ± 0.016 | 0.184 ± 0.0039 | 0.194 ± 0.021 | 0.163 ± 0.0058 | 0.259 ± 0.048 | 0.417 ± 0.022 | 0.204 ± 0.0084 | 0.255 ± 0.039 | 0.543 ± 0.068 | 0.414 ± 0.017 | 0.374 ± 0.015 |
| N[C@@H](C(=O)N[C@@H]1C(=O)N2C(C(=O)O)=C(Cl)CS[C@H]12)c1ccccc1 [Cefaclor hydrate] | 0.264 ± 0.0067 | 0.315 ± 0.0086 | 0.249 ± 0.0072 | 0.244 ± 0.025 | 0.1991 ± 0.0017 | 0.158 ± 0.021 | 0.333 ± 0.052 | 0.425 ± 0.067 | 0.201 ± 0.0068 | 0.247 ± 0.017 | 0.489 ± 0.033 | 0.224 ± 0.036 | 0.354 ± 0.032 |
